Results published in PubChem BioAssay (NCI).
This is part of a sample that, as a whole, favours compounds with a hit. Of some 83,000 tested, about 20% had one in any assay.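 A percent growth of 40 corresponds to 60% growth inhibition; 0 means no net growth; -100 means all cells died. Active threshold: below 10.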 A number with no mark means an inactive call. Active and inactive are the calls of the source.

Assays:
Assay in all cases: NCI-60 one-dose screen, 48 h (100 = growth as untreated, 0 = no growth, -100 = all killed)
Settings in all cases: 10 µM unless noted
[1] = tested on: HCT-15 colon
[2] = tested on: HT29 colon
[3] = tested on: SNB-75 CNS
[4] = tested on: SNB-19 CNS
[5] = tested on: U251 CNS
[6] = tested on: PC-3 prostate
[7] = tested on: SK-MEL-5 melanoma
[8] = tested on: UACC-62 melanoma
[9] = tested on: LOX IMVI melanoma
[10] = tested on: SK-MEL-2 melanoma
[11] = tested on: EKVX NSCLC
[12] = tested on: SN12C renal
[13] = tested on: UO-31 renal
[14] = tested on: TK-10 renal
[15] = tested on: ACHN renal
[16] = tested on: CAKI-1 renal
[17] = tested on: A498 renal
[18] = tested on: CCRF-CEM leukemia
[19] = tested on: MOLT-4 leukemia
[20] = tested on: SK-MEL-28 melanoma

Row | SMILES | growth [1] | growth [2] | growth [3] [%] | growth [4] [%] | growth [5] | growth [6] | growth [7] | growth [8] | growth [9] | growth [10] [%] | growth [11] | growth [12] | growth [13] | growth [14] | growth [15] | growth [16] | growth [17] | growth [18] | growth [19] | growth [20]
1 | CN(C)CC(=O)c1ccc2cc(Br)c3ccccc3c2c1 | 62.1% | 9.4% (active) | 83.7 | 69.7 | 53.3% | 57.2% | 83% | 79.1% | 43.6% | 61.3 | 89.7% | 72.6% | 36% | 72.7% | 59.7% | 75.4% | 42.2% | 71.3% | 40.3% | –
2 | N/C(=N\OC(=O)c1ccccc1)C(C(=O)NOC(=O)c1ccccc1)C1CCCCC1 (stereo unspecified) | 53.3% | 96.7% | 35.7 | 76 | -25% (active) | 54.5% | 74.3% | 56.6% | -85.2% (active) | 121 | 66.8% | 89.1% | -50.5% (active) | 92.6% | 25.6% | -55.3% (active) | 86.2% | 30% | 55.9% | –
3 | C=C[C@H]1CCC/C=C/[C@@H]2C[C@H](O)C[C@H]2[C@H](O)/C=C/C(=O)O1 | 5.82% (active) | -51.5% (active) | 25.8 | 22.3 | 14.6% | 15.1% | -77.7% (active) | 5.56% (active) | -99.1% (active) | – | 3.38% (active) | 5.71% (active) | -11.2% (active) | -45.6% (active) | 5.96% (active) | -1.92% (active) | -48.7% (active) | 7.38% (active) | 0.424% (active) | 7.46% (active)
4 | CCN(CC)c1cc(C)c(Cc2c(OC)ccc3ccccc23)cc1C | 97.8% | 73.7% | 91.1 | 93.2 | 94.9% | 83.9% | 99.4% | 79.8% | 94.9% | 94.4 | 93.4% | 91.2% | 73.1% | 95.6% | 99.4% | 93.1% | 96.6% | 102% | 79.7% | –
5 | COc1ccc(/C=C/C(=O)CCC(=O)O)cc1OC | 115% | 101% | 90.5 | 111 | 107% | 111% | 109% | 110% | 99.7% | – | 109% | 101% | 83.3% | 104% | – | 95.5% | 121% | 95.6% | 102% | 112%
6 | CC(C)OC1OC(OC(C)C)C(OC(C)C)OC1OC(C)C (stereo unspecified) | 98.1% | 95.8% | 99 | 90.9 | 90.3% | 91.8% | 110% | 85.9% | 102% | – | 103% | 94.6% | 92.5% | 102% | 95.1% | 93.9% | 101% | – | 80.2% | 106%
7 | ClCc1c(Cl)c(Cl)c(Cl)c(CCl)c1Cl | 4.87% (active) | -78.4% (active) | 89 | 58.7 | -25.4% (active) | 8.08% (active) | 61.3% | 103% | -79% (active) | – | 101% | 41.5% | -21.7% (active) | -73.9% (active) | – | -76.4% (active) | 89% | 3.24% (active) | 13.3% | 88.7%
8 | CCCCCCCC/C=C/CCCCCCCC1=NC(C)(C)CN1C(C)C | -45.1% (active) | -51.3% (active) | 25.5 | 46.4 | -76.1% (active) | -74.4% (active) | -86.3% (active) | -60.5% (active) | -81.2% (active) | – | 10.6% | 16.8% | -17.4% (active) | -14.8% (active) | -78.3% (active) | 31.2% | 65.7% | -43.4% (active) | -63.2% (active) | -82.8% (active)
9 | ClC1=NC(Cl)C(Cl)=N/C1=N\c1ncn[nH]1 (stereo unspecified) | -71.9% (active) | -62.8% (active) | 68.9 | 111 | -50.5% (active) | 20.3% | 74.1% | 83.6% | -50.7% (active) | – | – | 26.3% | -81.7% (active) | -75.9% (active) | -92.4% (active) | -75.9% (active) | 121% | – | -52.2% (active) | 15.1%
10 | COc1ccc(Nc2nc(N)nc3c(=O)[nH]ccc23)cc1 | 109% | 103% | 107 | 101 | 115% | 81.5% | 111% | 111% | 102% | 111 | 105% | 113% | 64.6% | 173% | 115% | 93.3% | 120% | 83.9% | 97.8% | –
11 | CCN(CC)c1ccc(/C=C2/NC(=O)NC2=O)cc1 | 36.6% | 16.5% | 59.1 | 61.1 | 44.7% | 65.8% | -7.83% (active) | 11.7% | 46.4% | – | 1.53% (active) | 55.9% | 53.5% | – | 71.4% | 39% | 23.8% | – | – | 66.6%
12 | COc1ccc2[nH]cc(C3(c4c[nH]c5ccc(OC)cc45)C(=O)Nc4ccc(Cl)cc43)c2c1 | 69.1% | 44.9% | 39.7 | 82.3 | 72.2% | 15% | 89.2% | 73% | 45% | – | 43.5% | 91.8% | 46.3% | 107% | 76% | 62.2% | 73.8% | 15.8% | 5.75% (active) | 95.3%
13 | O=C(/C=C/c1ccc(F)cc1)N1CCN(C(=O)/C=C/c2ccc(C(F)(F)F)cc2)CC1 | 104% | 101% | 119 | 103 | 107% | 117% | 98.9% | 96.6% | 111% | – | 93.1% | 106% | 89.7% | 105% | 115% | 97.3% | 130% | 103% | 115% | 106%
14 | CC(C)(C)c1nn(-c2ccccc2)c2c1C(=O)CSC(c1ccc3c(c1)OCO3)N2 (stereo unspecified) | 89.9% | 100% | 98.4 | 101 | 107% | 84.4% | 110% | 85.3% | 87% | – | 80.2% | 91.3% | 74.8% | 103% | 107% | 81.4% | 113% | 98.1% | 86% | 109%
15 | O=[N+]([O-])c1ccc(N/N=C/c2ccccc2O)nc1 | 29.9% | 47% | 52.9 | 56.2 | 28.5% | 45.8% | 20% | 42.7% | 26.4% | – | 29.7% | 37.7% | 25.5% | 26.2% | 27.3% | 4.68% (active) | 97.8% | 17.1% | 14.3% | 62%
16 | Fc1cc(-c2cnc3nonc3n2)c(Cl)cc1Cl | 51% | 87.9% | 99.9 | 90.4 | 109% | 85.3% | 98.3% | 82.3% | 101% | 102 | 102% | 91.8% | -28.3% (active) | 72.4% | 18.1% | 85% | 95.7% | -12.7% (active) | 20.2% | –
